Experimental data as given in PubChem BioAssay AID977624 (Broad Institute, 2014).
In all, about 1,800 compounds went through this assay and fewer than 10 were called active. About 44% were inconclusive and are not listed.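 How the source made its calls: active means compound lowering the normal-ribosome reporter at least twice as much as the humanized-ribosome reporter, growth loss under a set limit; inconclusive means no clear call, values can overlap the other calls; inactive means the rest.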 A selection follows.

assay: growth inhibition of wild-type GFP E. coli, dose response, h34 mutant RFP, cherry-pick (AID 977624); conditions: E. coli wild-type GFP strain growth, fluorescence, 24 h; series mostly up to 50 µM

outcome, inactive:
Cc1cccc(C)c1Nc1ncnc2ccccc12
Cc1ccc(-c2n[nH]c(S(C)(=O)=O)c2C#N)cc1
C=CCN(c1ccccc1)S(=O)(=O)c1cccc2cccnc12
Cc1nn(Cc2cccc(F)c2)c(C)c1NC(=O)c1c(Cl)cnn1C
COc1ccc(NC(=O)CCC(=O)c2cccs2)cc1S(=O)(=O)Nc1ccc(Cl)cc1
C[C@@H]1CN([C@H](C)CO)C(=O)CCCn2nncc2CO[C@@H]1CN(C)C(=O)Nc1ccc(C(F)(F)F)cc1
COc1ccccc1OCC(=O)Nc1ccc(S(=O)(=O)N2CCCCCC2)cc1
CN(C)CCCN(C(=O)CCSc1ccccc1)c1nc2cc3c(cc2s1)OCO3
CCCC(=O)N(CCc1ccc(OC)cc1)Cc1nc2ccccc2c(=O)[nH]1
Cc1ccc(NC(=O)c2c(C)noc2-c2snnc2C)cc1
COC(=O)c1sc(C(C)(C)C)cc1CS(=O)(=O)c1ccc(Cl)cc1
CCc1ccc(NC(=O)COC(=O)CCCC2=NS(=O)(=O)c3ccccc3N2)cc1
CCn1c(-c2ccccc2Cl)nn(CC(=O)Nc2ccccc2OC)c1=S
C[C@@H]1CCCCO[C@@H](CN(C)C)[C@@H](C)CN([C@@H](C)CO)C(=O)c2cc(NC(=O)Nc3cccc4ccccc34)ccc2O1
CC(C)CNc1nc(S(=O)(=O)c2ccccc2)c(Cl)s1
Cc1ccc(-c2nc(CN3CCCCC3c3cccc(F)c3)c(C)o2)o1 (centres undefined)
CCOC(=O)c1c(C)nsc1NCc1ccccc1
CC(C)CN1C(=O)c2ccc(C(=O)Nc3ccncc3)cc2C1=O
COc1cccc(C(NC(C)=O)c2nc(-c3ccccc3OC)cs2)c1 (centres undefined)
Cc1cccc(-c2ccc([C@H]3[C@H]4CN(S(=O)(=O)c5ccccc5C)CCCCN4[C@H]3CO)cc2)c1
CC(=O)Nc1cccc(NC(=O)CSc2ccc(-c3cccnc3)nn2)c1
CCOC(=O)c1cc(-c2ccc(OC)cc2)n[nH]1
CCN(CC)CCN(C(=O)c1ccc2c(c1)OCCO2)c1nc2c(Cl)cccc2s1
CN(C)Cc1nc2ccccc2c(=O)n1Cc1nc(-c2cccc([N+](=O)[O-])c2)cs1
COc1cccc(NC(=O)COC(=O)Cc2ccccc2[N+](=O)[O-])c1
CCOC(=O)Cc1nnc(NC(=O)CSc2nc3ccccc3[nH]2)s1
O=C(O)CCCCCCCCc1cn(CC2CCCCC2)nn1
O=C(Nc1ccncc1)c1ccc(S(=O)(=O)Nc2ccccc2)cc1
Cc1cccc(OCCC(=O)Nc2ccc(F)c(F)c2)c1
CCN(CC(=O)Nc1cccc(C#N)c1)CC(=O)Nc1cccc(OC)c1
C=C(C)Cn1c(=O)c2c(nc3n2CC(C)CN3Cc2ccccc2)n(C)c1=O (centres undefined)
O=S1(=O)N[C@H](Cc2ccccc2)COc2cccc(N3CCC[C@H]3CO)c21
Cc1ccccc1-n1ncc2c1CC(C)(C)CC2NC(=O)CCN1Cc2ccccc2C1=O (centres undefined)
O=C(Nc1ccc2c(c1)OCO2)c1cccc(S(=O)(=O)N2CCCC2)c1
CCOc1ccccc1NC(=O)c1ccc2ccccc2c1
CC(=O)c1c(C)nn(CC(O)COc2ccc3c(c2)CCC3)c1C (centres undefined)
Cn1nc(C(C)(C)C)c([N+](=O)[O-])c1C(=O)Nc1ccc(Br)cc1
COc1ccccc1C(=O)COC(=O)c1cccs1
Nc1nc(Nc2ccccc2F)nc(N2CCOCC2)c1[N+](=O)[O-]
O=C(c1cc(S(=O)(=O)N2CCOCC2)ccc1Cl)N1CCc2ccccc2C1
CSc1nc2nc3c(cc2c(=O)n1-c1ccccc1C)CCCC3
Cc1cc([N+](=O)[O-])nn1CC(=O)Nc1cc(F)ccc1F
Nc1ccccc1Sc1ccc(C(F)(F)F)cc1[N+](=O)[O-]
Cc1noc(C)c1COc1cccc(C(=O)N2CCc3ccccc32)c1
CCCc1nc2oc3c(NCCCN(C)C)ncnc3c2c2c1CCCC2
O=C(c1ccc2c(c1)CCN2S(=O)(=O)c1ccccc1)N1CCN(c2ccccc2)CC1
O=C(O)c1ccc(-c2nc(-c3ccccc3)cs2)cc1
CCc1ccc2nc(N(CCCN(C)C)C(=O)c3ccc4c(c3)OCCO4)sc2c1
Nc1ncncc1-c1ccc(Cl)cc1
CC(=O)Nc1ccc(S(=O)(=O)Nc2cccc(-c3nc4cc(C)ccc4o3)c2)cc1
OCCN(Cc1ccccc1)Cc1ccc(F)c(F)c1
COC(=O)c1ccccc1NC(=O)c1ccc2c(c1)CC(C)O2 (centres undefined)
O=C(CN1CCCCC1)Nc1ccccc1-c1ccccc1
Cc1cc(C(=O)OCC(=O)Nc2cccc(S(N)(=O)=O)c2)c2ccccc2n1
COc1cccc(S(=O)(=O)N2CCCCN3[C@H](CO)[C@H](c4ccc(C#CC(C)C)cc4)[C@@H]3C2)c1
Cc1sc(NC(=O)CN2CCOCC2)nc1-c1ccc2c(c1)CCN2S(=O)(=O)c1ccccc1
Cc1ccc2nc(SCC(=O)c3ccc4c(c3)NC(=O)CO4)[nH]c2c1
COc1cccc(NC(=O)CN(C)CC(=O)Nc2ccc(Br)cc2)c1
COc1ccc(S(=O)(=O)N(C)C)cc1NC(=O)c1ccc2c(c1)NC(=O)C(C)S2 (centres undefined)
COc1cc(-c2cc3nc(NCCc4ccncc4)ccn3n2)cc(OC)c1OC
N#Cc1ccc(OCC(=O)N2CCN(S(=O)(=O)c3ccc(Cl)s3)CC2)cc1
Cc1ccc(NC(=O)c2ccc([N+](=O)[O-])o2)c(C)c1
COc1ccc(Cn2c(=O)c3[nH]cnc3n(-c3ccc(C)cc3)c2=O)cc1
S=C1SCN(Cc2cccnc2)CN1Cc1ccccc1
CCOc1ccc(CCNC(=O)CCn2ccc3cc(S(=O)(=O)N4CCCC4)ccc32)cc1
O=C(c1ccc(N2CCCCC2)c([N+](=O)[O-])c1)N1CCN(c2ccccn2)CC1
CN(C(=O)COc1ccccc1C(=O)NCCOc1ccccc1)c1ccccc1
CN(C(=O)c1ccc(F)cc1)c1ccc(OCC(=O)Nc2ccccc2C(=O)O)cc1
CC(CCC(=O)O)C1CC[C@@]2(C)C3C(=O)CC4C(C)(C)C(O)CC[C@]4(C)C3C(=O)C[C@]12C (some centres undefined)
CCOc1ccc2nc(SCC(=O)Nc3cccc(S(=O)(=O)NC4=NCCCCC4)c3)[nH]c2c1
COc1ccc(-c2nnc(COc3ccc(Br)cc3C)o2)cc1
Cc1cccc(C)c1-n1nnnc1C1(C)CCC(=O)N1Cc1cccs1 (centres undefined)
CCCC(=O)Nc1sc2c(c1C(=O)Nc1ccccn1)CCCC2
COc1ccc(NC(=O)c2cccs2)cc1C(=O)N1CCN(c2ccccc2)CC1
CC(C)Nc1nnc(SCC(=O)Nc2sccc2C#N)s1
COc1cc(NC(=O)c2ccc(Cl)cc2)c(OC)cc1NC(=O)CN1CCCCC1
CN(C)CCCN(C(=O)COc1ccc(Cl)cc1)c1nc2ccc(F)cc2s1
Cc1cccc(CSCC(=O)N2CCN(S(=O)(=O)c3ccccc3C#N)CC2)c1
COc1cc(OC)cc(C(=O)Nc2ccc(C(=O)Nc3ccccc3OC)cc2)c1
CC(C)Oc1ccc(C(=O)Nc2cccc3cccnc23)cc1
CC(C)CC#Cc1ccc2c(c1)O[C@@H](CN(C)Cc1ccccn1)[C@H](C)CN([C@H](C)CO)S2(=O)=O
CCCC(=O)Nc1cccc(C(=O)Nc2ccccc2OCC)c1
CC(C)(Nc1ccccc1)C(=O)c1ccccc1
COC(=O)c1ccccc1OCCOCCOc1cccc2ccc(C)nc12
Nc1ccccc1Nc1ccc([N+](=O)[O-])cc1[N+](=O)[O-]
Cc1ccccc1CSc1nnc(-c2ccncc2)o1
O=C(CCNc1cccc(Cl)c1)c1cccs1
C[C@@H]1CCCCO[C@@H](CN(C)C)[C@@H](C)CN([C@H](C)CO)C(=O)c2cc(NC(=O)Nc3cccc4ccccc34)ccc2O1
Cc1ccc(C2NC(c3ccc(C)cc3)C(C)C(=O)C2C)cc1 (centres undefined)
Cc1ccc(-c2c[n+](CC(=O)OCc3ccccc3)c3n2CCC3)cc1
Cc1noc(C)c1NC(=O)Nc1ccc2c(c1)C(=O)N([C@@H](C)CO)C[C@H](C)[C@H](CN(C)C(=O)Nc1ccc3c(c1)OCO3)OCCCC[C@H](C)O2
COc1ccc(-c2cc(C(=O)N(C)CCc3ccc(OC)c(OC)c3)c3ccccc3n2)cc1
c1ccc(Sc2ncnc3ccccc23)cc1
Cc1nc(SCC(=O)Nc2ccc3c(c2)OCCO3)nc(C)c1C
CCCN(Cc1ccco1)S(=O)(=O)c1ccc(OC)c(OC)c1
CCOC(=O)c1cc(C)nc(N2CCCCC2)c1C#N
Cn1cc(CN2CCCC(C(=O)c3cccs3)C2)c(-c2cccc(Cl)c2)n1 (centres undefined)
Nc1nc(-c2cc(-c3ccccc3)no2)cs1
Cc1cccc(C(=O)NCC(=O)NCCSc2ccc(Br)cc2)c1
N#CCC(=O)Nc1ccc(C(=O)OCC(=O)Nc2ccc3ccccc3c2)cc1
CCOc1cc(/C=C(\CC(=O)O)c2nc3ccccc3s2)ccc1OC
COc1ccc(-c2nc3ccc(Cl)cn3c2Cc2cccc(F)c2)cc1OC
COC(=O)c1sccc1NC(=O)Cn1nnc(-c2ccccc2C)n1
CCOc1ccc2nc(NC(=O)CSc3nc(SC)ns3)sc2c1
